Laboratory results published in ChEMBL document CHEMBL4513216, “Probing the Open Global Health Chemical Diversity Library for Multistage-Active Starting Points for Next-Generation Antimalarials” (ACS Infect Dis, 2020).
Among all 69,000 compounds or so, about 8,600 (12%) showed an effect of 50% or more. Only a selection was taken, and strong results are over-represented in it overall.

Each compound was assayed on Plasmodium berghei (assay: Screen against P. berghei liver stage (PbLuc), transformed with Luciferase, at 10uM). Conditions: tested at 10 uM.
Type: functional, HepG2

Compared with `CCn1ncc(S(=O)(=O)NC(C)c2cc(OC)ccc2OC)c1C` (stereo unspecified), `COc1cc(C(=O)N(Cc2cnn(C)c2)C(C)C)ccc1C` is lower in INHIBITION: 32.3% for the first, 14.1% for the second.

Going from `Cn1cncc1CN1CCC(O)(Cn2nc(-c3cccs3)oc2=O)CC1` to `CCN1CCN(C)C2(CCN(Cc3ccsc3)CC2)C1=O`, the INHIBITION falls from 38.7% to 17.4%.

Compared with `O=C(c1cnc[nH]1)N1CCC(Oc2cccnc2)CC1`, `O=C(c1ccccn1)N1CCC(Oc2cccnc2)CC1` is lower in INHIBITION: 55.9% for the first, -10.4% for the second.

First: O=C(c1ccc2[nH]cnc2c1)N1CCC(Oc2cccnc2)CC1
Second: O=C(c1ccc(=O)[nH]c1)N1CCc2c(nc(-c3cccnc3)[nH]c2=O)C1
The INHIBITION of the first is lower: 47.2% for the first, 61.8% for the second.

Compared with `COC(=O)c1cc(C(=O)N2CCC(C)CC2)n(-c2ccccc2)n1`, `NC(=O)COc1cccc(C(=O)N2CCCC(n3cccn3)C2)c1` (stereo unspecified) is lower in INHIBITION: 22.265% for the first, 20.1% for the second.

Going from `Cc1nc2cc(O)nn2c(C)c1CCC(=O)NCCc1nccn1C` to `CCn1c(N)nc2cc(C(=O)NCCc3ccncc3)cnc21`, the INHIBITION falls from 30.6% to -20%.

Going from `CCOC(=O)N1CCN(C(=O)c2cc(-c3ccc(C)cc3)on2)CC1` to `Cc1ccc(-c2nc(C(=O)N(C)C3CCN(C)CC3)cs2)c(C)c1`, the INHIBITION rises from 23.4% to 27.7%.

Going from `Cc1cc(C(=O)Nc2n[nH]c(C3CC3)n2)c2c(C)noc2n1` to `CCc1onc(C)c1C(=O)N1CCN(c2ncc3c(n2)CCOC3)CC1`, the INHIBITION rises from 6.83% to 17.05%.

Compared with `Nc1cc2c(nn1)CCN(C(=O)c1cccc3c1OCO3)C2`, `CN(C)c1nc2c(c(=O)[nH]1)CCN(C(=O)c1cccc3nccnc13)C2` is higher in INHIBITION: -16% for the first, 6.8% for the second.

Compared with `COC(=O)N1CC(C)=C(C)CN1C(=O)Nc1ccc(Cl)c(Cl)c1`, `CN(C)c1nc2c(c(=O)[nH]1)CCN(C(=O)c1c[nH]c(=O)c(Cl)c1)C2` is higher in INHIBITION: -52.3% for the first, 51.1% for the second.

Going from `O=C(CCC1CCCC1)N1CCCC(c2ncc3c(n2)CCNC3)C1` (stereo unspecified) to `O=C(CCC1CCCC1)N1CCC(c2ncc3c(n2)CCNC3)CC1`, the INHIBITION rises from 58.1% to 73.4%.

Going from `CCC(=O)N1CCCC(c2ncc3c(n2)CCN(C)C3)C1` (stereo unspecified) to `CN1CCc2nc(C3CCCN(C(=O)CC4CCCCC4)C3)ncc2C1` (stereo unspecified), the INHIBITION rises from 10% to 27.8%.

First: CCCC(=O)N1CCC(c2ncc3c(n2)CCNC3)CC1
Second: CCC(=O)N1CCC(c2ncc3c(n2)CCNC3)CC1
The INHIBITION of the first is lower: -28.6% for the first, 37.6% for the second.

Compared with `O=C(C1CCCC1)N1CCC(c2ncc3c(n2)CCNC3)C1` (stereo unspecified), `O=C(CC1CCCCC1)N1CCC(c2ncc3c(n2)CCNC3)CC1` is higher in INHIBITION: -32.2% for the first, 47.2% for the second.

First: CN1CCc2nc(C3CCN(C(=O)CCC4CCCC4)CC3)ncc2C1
Second: CN1CCN(Cc2nnc(C3CCN(S(C)(=O)=O)CC3)n2C)CC1
The INHIBITION of the first is higher: 85.9% for the first, -14.3% for the second.

Compared with `Cc1noc(C)c1C(=O)NCC(C)N1CCc2ccccc21` (stereo unspecified), `Cc1n[nH]c(C)c1C1COCCN1C(=O)c1n[nH]c2ccccc12` (stereo unspecified) is lower in INHIBITION: 13.6% for the first, -2.25% for the second.

First: Cc1cc(C(F)(F)F)nn1CC(C)C(=O)Nc1cccnc1 (stereo unspecified)
Second: CN1CC(C(=O)NCc2ccnc(-n3cccn3)c2)CC1=O (stereo unspecified)
The INHIBITION of the first is higher: 15.1% for the first, -0.7% for the second.

Compared with `Cc1noc(C2CCC3(CCN(C(=O)c4sccc4C)CC3)O2)n1` (stereo unspecified), `CN(C)c1nc2c(c(=O)[nH]1)CCN(C(=O)C1CCCO1)C2` (stereo unspecified) is higher in INHIBITION: -54.7% for the first, 6.26% for the second.

Compared with `CN(Cc1ccco1)[C@@H]1CN(Cc2ccncc2)C[C@@H]2CCCO[C@@H]21`, `Cn1ncc2c1C(COCC1CC1)CN(Cc1ccco1)C2` (stereo unspecified) is lower in INHIBITION: 23.5% for the first, 20.6% for the second.

First: Fc1ccc(C2(NCc3ccccc3)CCOCC2)cc1
Second: CSc1ccc(CNC2(c3ccc(F)cc3)CCOCC2)cc1
The INHIBITION of the first is lower: 4.48% for the first, 13.5% for the second.

Going from `CN(C)c1ccc(CNC2(c3ccc(F)cc3)CCOCC2)cc1F` to `O=C1Nc2ccccc2CC12CCCN2Cc1ccc(F)cc1` (stereo unspecified), the INHIBITION falls from 55.6% to -38.7%.

Compared with `O=S(=O)(c1cncc(F)c1)N1CCC2(CCCCC2)C1`, `O=S(=O)(c1cccnc1)N1C[C@H]2CCC[C@@]2(COc2ccccn2)C1` is higher in INHIBITION: 19.3% for the first, 38.5% for the second.

First: Cc1noc(C)c1CN1Cc2cnn(C)c2C(COCC2CC2)C1 (stereo unspecified)
Second: Cc1noc(C)c1CN1Cc2cn(C)nc2C(COCC2CC2)C1 (stereo unspecified)
The INHIBITION of the first is higher: 54.4% for the first, 48.6% for the second.

Compared with `Cc1ccc(CN2Cc3cnn(C)c3C(COCC3CC3)C2)o1` (stereo unspecified), `Cc1ccc(CN2Cc3nnn(C)c3C(COCC3CC3)C2)o1` (stereo unspecified) is lower in INHIBITION: 54.4% for the first, -14.7% for the second.

Going from `Cc1ncsc1CN1Cc2cnn(C)c2C(COCC2CC2)C1` (stereo unspecified) to `Cc1nc(C)n(CC2CCCN(CCOc3ccc(F)cc3)C2)n1` (stereo unspecified), the INHIBITION rises from -0.813% to 4.52%.

First: Cn1ncc2c(=O)[nH]c(CN3CCCC3c3ccccc3Cl)nc21 (stereo unspecified)
Second: COc1ccccc1Oc1cncc(C2CCCN(CC(N)=O)C2)n1 (stereo unspecified)
The INHIBITION of the first is lower: -19.6% for the first, 20.8% for the second.

Compared with `Cc1sc(Br)cc1S(=O)(=O)NCCCN`, `O=S(=O)(NCCC(O)c1ccoc1)c1ccc(Cl)s1` (stereo unspecified) is lower in INHIBITION: 8.08% for the first, -5.22% for the second.

Going from `CC(=O)N1CCCN(C(=O)NCC2(c3cccs3)CCCC2)CC1` to `CCS(=O)(=O)N1CCC2(CCC2NC(=O)c2ccn(C)c2)CC1` (stereo unspecified), the INHIBITION falls from 23.9% to 8.53%.

Compared with `CN1CCO[C@H]2CN(S(=O)(=O)c3ccc(C#N)cc3)C[C@H]21`, `O=C(c1ccno1)N1CCO[C@@H]2CC(COCc3ccccn3)C[C@H]21` (stereo partly specified) is higher in INHIBITION: 5.63% for the first, 8.6% for the second.

Compared with `CC(C)NCC1(COc2ccccc2)C[C@@H](O)[C@@H](O)C1` (stereo partly specified), `CC(C)CCN1CCCC12Cc1ccccc1CNC2=O` (stereo unspecified) is lower in INHIBITION: 38.3% for the first, 14.3% for the second.

Going from `NC(=O)c1cccc(OCC(=O)N2CCCC(n3cccn3)C2)c1` (stereo unspecified) to `NC(=O)c1ccc(OCC(=O)N2CCCC(n3cccn3)C2)cc1` (stereo unspecified), the INHIBITION falls from 57.5% to -25.9%.

Going from `O=C(CCCNc1ncccn1)N1CCCC(n2cccn2)C1` (stereo unspecified) to `O=C(CCNc1ncccn1)N1CCCC(n2cccn2)C1` (stereo unspecified), the INHIBITION rises from 8.48% to 50.3%.

First: O=C(CCNc1ncccn1)N1CCCC(n2ccnc2)C1 (stereo unspecified)
Second: NCC(=O)N1CCCC(c2cncc(Nc3ncccn3)n2)C1 (stereo unspecified)
The INHIBITION of the first is lower: 21.1% for the first, 51.7% for the second.

First: O=C(COCCc1ccccc1)N1CCCC(n2cncn2)C1 (stereo unspecified)
Second: O=C(COCCc1ccccc1)N1CCCC(n2cccn2)C1 (stereo unspecified)
The INHIBITION of the first is lower: 7.12% for the first, 61.9% for the second.

First: O=C(COCC1CC1)N1CCCC(n2cccn2)C1 (stereo unspecified)
Second: NCC(=O)N1CCCC(c2ccnc(Nc3cnccn3)n2)C1 (stereo unspecified)
The INHIBITION of the first is lower: 8.48% for the first, 18.9% for the second.

Compared with `Cc1nn(C)c(N(C)C)c1CNC(C)COc1ccc(F)cc1F` (stereo unspecified), `Cc1nc(C(C)C)ncc1C(=O)N1CCc2c(nc(N(C)C)[nH]c2=O)C1` is higher in INHIBITION: -41.6% for the first, 50.1% for the second.

Going from `COc1cc2nc(C)n(CC(=O)NCCO)c(=O)c2cc1OC` to `COc1cc(OC)cc(-c2noc(CC(N)c3ccccc3)n2)c1` (stereo unspecified), the INHIBITION rises from 4.82% to 36.3%.

Going from `CN(CC(F)(F)F)C(=O)CNC(=O)N1CCCC(N(C)C)C1` (stereo unspecified) to `CC1CCN(C(=O)NCC(=O)N(C)CC(F)(F)F)C1` (stereo unspecified), the INHIBITION falls from 53.3% to 18.6%.

Going from `CN(CC(F)(F)F)C(=O)CNC(=O)N1CCCC(C(F)(F)F)C1` (stereo unspecified) to `CN(Cc1nnn(CC2CC2)n1)C(=O)c1ccccc1`, the INHIBITION falls from 18.6% to 1.74%.

Going from `COCC(=O)N1CCCC1c1nccnc1Nc1ncccn1` (stereo unspecified) to `CCC(=O)N1CCCC1c1nccnc1Nc1ncccn1` (stereo unspecified), the INHIBITION rises from 7.05% to 42.6%.

First: NC(=O)CN1CCCC(c2cncc(Nc3ncccn3)n2)C1 (stereo unspecified)
Second: c1cnc(Nc2cncc(C3CCCN(c4ncccn4)C3)n2)nc1 (stereo unspecified)
The INHIBITION of the first is higher: 59% for the first, -0.371% for the second.

Compared with `NCC(=O)N1CCCC1c1nccnc1Nc1ncccn1` (stereo unspecified), `c1cnc(Nc2cncc(C3CCCN(c4cnccn4)C3)n2)nc1` (stereo unspecified) is lower in INHIBITION: 59% for the first, -6.3% for the second.

Going from `COc1cc(N2CC[C@@H]3O[C@H](C(=O)NCC4CC4)C[C@@H]32)ncn1` to `CC(C)Oc1ccc(C(=O)N2CCCCC2Cn2cccn2)cn1` (stereo unspecified), the INHIBITION rises from -22.1% to -21.645%.

First: Cc1cc(Oc2ccccc2F)nc(C2CCCCN2)n1 (stereo unspecified)
Second: Cc1cc(C)c(CN2CCCC23Cc2ccccc2CNC3=O)c(C)c1 (stereo unspecified)
The INHIBITION of the first is lower: 10.9% for the first, 68.9% for the second.

Compared with `CCn1c(=O)n(CCC(=O)N(C)Cc2ccc(C)o2)c2ccccc21`, `CCCn1c(=O)n(CCC(=O)N(C)Cc2ccc(C)o2)c2ccccc21` is higher in INHIBITION: 15.4% for the first, 83.2% for the second.

First: Cc1ccc(CN(C)C(=O)CCn2c(=O)n(C)c3ccccc32)o1
Second: Cc1ccc(CCN2CCCC23Cc2ccccc2CNC3=O)cc1 (stereo unspecified)
The INHIBITION of the first is lower: 49.7% for the first, 54.9% for the second.

Going from `CCN1CCC(NC(=O)NCC(O)c2ccc(Cl)c(F)c2)CC1` (stereo unspecified) to `O=c1[nH]nc(CCCN2CCOCC2)n1Cc1cccc(F)c1`, the INHIBITION falls from 43.1% to 10.3%.

First: O=C1NCc2ccccc2CC12CCCN(CCCc1ccccc1)C2 (stereo unspecified)
Second: Cc1ccc(CN2CCCC23Cc2ccccc2CNC3=O)cc1 (stereo unspecified)
The INHIBITION of the first is lower: 27.5% for the first, 52.4% for the second.

First: O=C1Nc2ccccc2CC12CCCN2Cc1ccccn1 (stereo unspecified)
Second: O=C1Nc2ccccc2CC12CCCN2Cc1cccnc1 (stereo unspecified)
The INHIBITION of the first is higher: 27.5% for the first, -2.28% for the second.

First: CC(C)(C)CN1CCCC12Cc1ccccc1CNC2=O (stereo unspecified)
Second: O=C(c1cccnc1)N1CCc2c(nc(N3CCCC3)[nH]c2=O)C1
The INHIBITION of the first is lower: 32.5% for the first, 46% for the second.

Compared with `Nc1ccc(CC2CCCN(Cc3c[nH]cn3)C2)nn1` (stereo unspecified), `COc1ccc(CN2CCn3cc(CN4CCCCC4)nc3C2)cc1` is higher in INHIBITION: -4.87% for the first, 0.79% for the second.

Going from `CN(C)c1nc2c(c(=O)[nH]1)CCN(C(=O)c1ccc(=O)[nH]c1)C2` to `CCCc1ccc(C(=O)N2CCc3c(nc(N(C)C)[nH]c3=O)C2)cc1`, the INHIBITION rises from 4.1% to 23.3%.

Compared with `O=c1[nH]c(-c2cccnc2)nc2c1CCN(S(=O)(=O)N1CCCC1)C2`, `O=C(CCN1CCCCC1)Nc1c2c(cc3c1CCC3)CCC2` is lower in INHIBITION: 23.6% for the first, 18.8% for the second.
